# Test results taken from PubChem BioAssay.
# Unmarked numbers belong to inactive results. For some assays here: Measured potencies and affinities stand elsewhere. Activity calls are given as the source filed them. Unless noted, the rule behind the calls is not given here.
# Assays:
# [1] = antimalarial activity against Dd2 strain (AID 2302;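 active = growth inhibition above 50% at the single 2 µM test dose, taken to imply half-maximal potency below 2 µM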;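 note: 0% = DMSO untreated growth and 100% = chloroquine plus artemisinin killed control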); conditions: P. falciparum Dd2 in RBCs, LDH growth readout, 72 h; at 2 µM; stronger effect = higher value
# [2] = biological target: L-lactate dehydrogenase (Plasmodium falciparum (isolate CDC / Honduras)) (UniProt Q27743); assay: PfLDH activity inhibition – cell lysate, 3D7 strain, counter-screen for P. falciparum growth inhibition project (AID 2304);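 note: 0% = vehicle and 100% = reference inhibitor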; conditions: P. falciparum 3D7 crude extract, LDH APAD/NBT absorbance; at 2 µM; stronger effect = higher value
# [3] = inhibition of 3D7 malaria parasite growth – strain 3D7 (AID 2306);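 note: 0% = DMSO wells and 100% = chloroquine plus artemisinin control wells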; conditions: P. falciparum 3D7 erythrocytic growth, LDH absorbance, 72 h; at 2 µM; stronger effect = higher value
# [4] = biological target: Calcium-dependent protein kinase 1 (Plasmodium falciparum (isolate 3D7)) (UniProt P62344); assay: PfCDPK1 kinase inhibitors, biochemical, TCAMS library (AID 1159585; cut-off not given, nearly all actives have IC50 up to about 0.98 µM;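 note: inhibitors leave more ATP so luminescence rises with inhibition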); conditions: recombinant PfCDPK1, Kinase-Glo ATP depletion luminescence
# [5] = biological target: Plasmodium falciparum protein kinase 6 (PK6, PF3D7_1337100) (UniProt Q8IDW1); assay: PfPK6 kinase inhibitors, biochemical, TCAMS library (AID 1159586); conditions: recombinant PfPK6, Kinase-Glo ATP depletion luminescence
# [6] = biological target: Protein kinase 7 (PK7), Plasmodium falciparum 3D7 (PF3D7_0213400) (UniProt Q7YTF7); assay: inhibition of Plasmodium PK7 catalytic activity – biochemical, TCAMS antimalarial set, Kinase-Glo luminescence (AID 1159587); conditions: recombinant PfPK7, Kinase-Glo ATP depletion luminescence
# [7] = biological target: Calcium-dependent protein kinase 4 (Plasmodium falciparum (isolate 3D7)) (UniProt Q8IBS5); assay: PfCDPK4 kinase inhibitors, biochemical, TCAMS library (AID 1159588; cut-off not given, nearly all actives have IC50 up to about 0.91 µM); conditions: recombinant PfCDPK4, Kinase-Glo ATP depletion luminescence
# Calcium-dependent protein kinase 4 (Plasmodium falciparum (isolate 3D7)), sequence (Q8IBS5 whole entry, looked up): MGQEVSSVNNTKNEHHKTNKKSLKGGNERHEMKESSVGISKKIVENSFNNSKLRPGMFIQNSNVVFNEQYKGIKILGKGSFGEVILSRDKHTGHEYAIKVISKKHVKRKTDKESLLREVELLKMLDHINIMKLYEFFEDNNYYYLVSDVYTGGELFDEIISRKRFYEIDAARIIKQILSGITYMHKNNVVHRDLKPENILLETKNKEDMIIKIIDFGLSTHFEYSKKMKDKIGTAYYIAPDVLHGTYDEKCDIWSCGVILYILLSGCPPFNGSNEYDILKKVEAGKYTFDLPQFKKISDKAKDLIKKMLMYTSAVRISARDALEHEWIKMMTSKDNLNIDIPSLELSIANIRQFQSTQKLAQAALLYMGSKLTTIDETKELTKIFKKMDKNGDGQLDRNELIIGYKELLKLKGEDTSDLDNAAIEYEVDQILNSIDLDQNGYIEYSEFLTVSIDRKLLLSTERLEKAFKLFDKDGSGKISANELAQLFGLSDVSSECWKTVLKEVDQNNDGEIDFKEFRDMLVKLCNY
# Calcium-dependent protein kinase 1 (Plasmodium falciparum (isolate 3D7)), sequence (P62344 whole entry, looked up): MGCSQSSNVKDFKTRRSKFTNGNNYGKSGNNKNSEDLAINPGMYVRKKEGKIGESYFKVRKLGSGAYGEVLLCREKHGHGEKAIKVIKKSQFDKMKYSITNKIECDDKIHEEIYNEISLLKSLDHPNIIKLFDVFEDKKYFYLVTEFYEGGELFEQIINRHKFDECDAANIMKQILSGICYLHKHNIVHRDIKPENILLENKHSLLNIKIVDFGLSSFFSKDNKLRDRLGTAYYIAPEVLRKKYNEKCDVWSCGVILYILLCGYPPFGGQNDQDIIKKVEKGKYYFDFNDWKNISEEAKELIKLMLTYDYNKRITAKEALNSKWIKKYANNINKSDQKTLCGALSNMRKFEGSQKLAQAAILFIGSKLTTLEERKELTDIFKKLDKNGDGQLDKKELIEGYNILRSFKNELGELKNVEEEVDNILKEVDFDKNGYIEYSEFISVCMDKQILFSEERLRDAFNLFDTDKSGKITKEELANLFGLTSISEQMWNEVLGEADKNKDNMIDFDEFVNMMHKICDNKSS
# Protein kinase 7 (PK7), Plasmodium falciparum 3D7 (PF3D7_0213400), sequence (Q7YTF7 1-343): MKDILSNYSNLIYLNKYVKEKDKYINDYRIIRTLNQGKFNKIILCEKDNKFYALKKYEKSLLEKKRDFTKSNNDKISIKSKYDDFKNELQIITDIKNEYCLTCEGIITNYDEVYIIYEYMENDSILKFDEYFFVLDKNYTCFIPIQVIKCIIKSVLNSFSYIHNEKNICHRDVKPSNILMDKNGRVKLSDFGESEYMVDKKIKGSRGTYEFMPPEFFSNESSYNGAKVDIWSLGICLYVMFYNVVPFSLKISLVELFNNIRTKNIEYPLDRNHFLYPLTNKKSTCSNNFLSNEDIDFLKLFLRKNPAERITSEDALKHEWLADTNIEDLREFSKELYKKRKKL
# L-lactate dehydrogenase (Plasmodium falciparum (isolate CDC / Honduras)), sequence (Q27743 whole entry, looked up): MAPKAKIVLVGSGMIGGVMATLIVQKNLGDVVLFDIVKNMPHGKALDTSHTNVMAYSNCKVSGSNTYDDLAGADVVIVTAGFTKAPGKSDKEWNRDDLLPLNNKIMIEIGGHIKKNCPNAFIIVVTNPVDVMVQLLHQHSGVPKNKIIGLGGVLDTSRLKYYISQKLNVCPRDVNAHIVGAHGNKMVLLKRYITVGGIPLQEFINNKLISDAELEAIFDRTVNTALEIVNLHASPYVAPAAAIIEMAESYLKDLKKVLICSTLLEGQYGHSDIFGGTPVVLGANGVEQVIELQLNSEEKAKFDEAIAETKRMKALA
# Plasmodium falciparum protein kinase 6 (PK6, PF3D7_1337100), sequence (Q8IDW1 1-305): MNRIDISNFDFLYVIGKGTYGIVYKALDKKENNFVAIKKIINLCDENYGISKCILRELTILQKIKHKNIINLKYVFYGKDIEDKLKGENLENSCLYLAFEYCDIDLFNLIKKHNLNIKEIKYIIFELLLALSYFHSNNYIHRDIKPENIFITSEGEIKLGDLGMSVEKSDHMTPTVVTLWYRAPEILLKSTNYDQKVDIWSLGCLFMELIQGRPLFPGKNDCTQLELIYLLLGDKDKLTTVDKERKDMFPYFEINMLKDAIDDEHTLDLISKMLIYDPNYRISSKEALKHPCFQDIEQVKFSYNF
Compound,growth inhibition [1],inhibition [2] [%],growth inhibition [3],outcome [4],outcome [5],outcome [6],outcome [7]
Cc1c(C(C)(C)C)ccc2nc(N)nc(N)c12,-2%,-1,89% (active),inactive,inactive,inactive,inactive
CCN(CC)CCCN(CCCN(CC)CC)c1cc(C)nc(Nc2ccc(Br)cc2)n1,40%,6,101% (active),inactive,inactive,inactive,inactive
CCCCCCCc1c(C)[nH]c2ccc(F)cc2c1=O,96% (active),-5,98% (active),inactive,inactive,inactive,inactive
C=CCn1ccc2c3c(N)nc(N)nc3ccc21,91% (active),-7,89% (active),inactive,inactive,inactive,inactive
CCCCN(CCCC)Cc1cc(N(C)c2ccc([N+](=O)[O-])cn2)ccc1O,98% (active),7,98% (active),inactive,inactive,inactive,inactive
Nc1nc(N)c2c(n1)CCc1cc(Br)ccc1-2,4%,6,87% (active),inactive,inactive,inactive,inactive
Cc1[nH]c(C)c(-c2ccc(Cl)cc2)c(=O)c1I,96% (active),-5,93% (active),inactive,inactive,inactive,inactive
CN=C(N)c1ccc(NC(=O)C=Cc2ccc(C(=O)Nc3ccc(C(N)=NC)cc3)cc2)cc1,100% (active),1,97% (active),inactive,inactive,inactive,inactive
Cc1[nH]c(C)c(-c2ccc(Sc3ccc(Cl)cc3)cc2)c(=O)c1Br,97% (active),0,98% (active),inactive,inactive,inactive,inactive
CC(C)Oc1ccc2ccccc2c1CNCCCCCCNCc1c(OC(C)C)ccc2ccccc12,90% (active),-7,99% (active),inactive,inactive,inactive,inactive
CN(C)C(=S)N=Nc1c(O)[nH]c2ccccc12,96% (active),2,95% (active),inactive,inactive,inactive,inactive
Cc1[nH]c(C)c(-c2ccc(Oc3ccc(Cl)cc3)cc2)c(=O)c1Cl,16%,-3,91% (active),inactive,inactive,inactive,inactive
CCC1=C(C[C@H]2NCCc3cc(OC)c(OC)cc32)C[C@H]2c3cc(OC)c(OC)cc3CCN2C1,100% (active),-2,102% (active),inactive,inactive,inactive,inactive
Nc1nc(N)c2c(Sc3ccccc3)cccc2n1,0%,-5,97% (active),inactive,inactive,inactive,inactive
Nc1nc(N)c2c(ccc3c2cnn3Cc2cccnc2)n1,96% (active),0,95% (active),inactive,inactive,inactive,inactive
COc1cc(Cc2cnc(N)nc2N)cc(OCCCCCCN)c1OC,-4%,-6,96% (active),inactive,inactive,inactive,inactive
CC(C)C(=O)Nc1c(F)cc(F)cc1CCc1ccc(O)cc1,91% (active),2,90% (active),inactive,inactive,inactive,inactive
COc1cc(Cc2cnc(N)nc2N)cc(OCCCCC#N)c1OC,-1%,8,86% (active),inactive,inactive,inactive,inactive
Nc1nc(N)c2cc(Cc3ccc([N+](=O)[O-])cc3)cnc2n1,-3%,-2,91% (active),inactive,inactive,inactive,inactive
Cc1[nH]c(C)c(-c2ccc(Oc3ccc(F)cc3)cc2)c(=O)c1Br,98% (active),-1,100% (active),inactive,inactive,inactive,inactive
COc1ccc(OC)c(CC2c3ccc(Br)c(O)c3CCN2C)c1 (stereo not given),97% (active),-7,98% (active),inactive,inactive,inactive,inactive
COc1ccc(Cc2cnc3nc(N)nc(N)c3c2C)cc1OC,97% (active),-5,93% (active),inactive,inactive,inactive,inactive
Oc1cc2ccccc2cc1CNC1CCCCC1,89% (active),-9,98% (active),inactive,inactive,inactive,inactive
CC(=O)Nc1ccc(OCCCCCOc2ccc(NC(C)=O)cc2Cl)c(Cl)c1,0%,-7,93% (active),inactive,inactive,inactive,inactive
CCCCCCCN(Cc1ccc(OC(C)(C)C(=O)OCC)cc1)C(=O)Nc1ccc(Cl)cc1OCC,89% (active),1,95% (active),inactive,inactive,inactive,inactive

Compound,growth inhibition [1],inhibition [2] [%],growth inhibition [3],outcome [4],outcome [5],outcome [6],outcome [7]
Cc1[nH]c(C)c(-c2ccc(Oc3ccc(Cl)cc3)cc2)c(=O)c1I,49%,5,88% (active),inactive,inactive,inactive,inactive
Cc1[nH]c(C)c(-c2ccc(Oc3ccc(Cl)cc3)cc2)c(=O)c1C,95% (active),-8,96% (active),inactive,inactive,inactive,inactive
CC1CCN(Cc2c(O)ccc3c(CN4CCC(C)CC4)c(O)ccc23)CC1,86% (active),-3,102% (active),inactive,inactive,inactive,inactive
Oc1ccc2c(CNC3CCCCC3)c(O)ccc2c1CNC1CCCCC1,101% (active),-4,101% (active),inactive,inactive,inactive,inactive
Nc1nc(N)c(-c2ccccc2)c(=O)[nH]1,-5%,0,83% (active),inactive,inactive,inactive,inactive
CCCc1cc(Cc2cnc(N)nc2N)cc2c1OC(C)(C)C2,3%,-1,89% (active),inactive,inactive,inactive,inactive
CCCCCCOc1ccc2ccccc2c1CNCCCCCCNCc1c(OCCCCCC)ccc2ccccc12,55% (active),6,85% (active),inactive,inactive,inactive,inactive
Clc1ccc(CNCCCCCCCNCc2ccc(Cl)c(Cl)c2)cc1Cl,49%,-7,99% (active),inactive,inactive,inactive,inactive
CCCCCCCCCC(=O)NCC1CC(Br)=NO1 (stereo not given),42%,-7,87% (active),inactive,inactive,inactive,inactive
Cc1nc2nc(N)nc(N)c2c(C)c1Cc1ccc(N)cc1,-2%,-4,97% (active),inactive,inactive,inactive,inactive
COc1cccc(Cn2ccc3c4c(N)nc(N)nc4ccc32)c1,96% (active),-2,99% (active),inactive,inactive,inactive,inactive
Nc1nc(N)c2c(Oc3cccc(Cl)c3)cccc2n1,7%,-7,97% (active),inactive,inactive,inactive,inactive
CCc1nc(N)nc(N)c1-c1ccc2c(c1)CCCC2,-5%,-5,95% (active),inactive,inactive,inactive,inactive
CCC(C(C)C)n1ccc2c3c(N)nc(N)nc3ccc21 (stereo not given),95% (active),3,95% (active),inactive,inactive,inactive,inactive
CCOC(=O)c1c(-c2ccccc2)c(C(=O)OCC)n2ccccc12,70% (active),-1,93% (active),inactive,inactive,inactive,inactive
CC(=O)Oc1c(Cl)c(C)nc(C)c1-c1ccc(Oc2ccc(Cl)cc2)cc1,96% (active),0,98% (active),inactive,inactive,inactive,inactive
FC(F)(F)c1ccc2c(NCCCNc3ccnc4cc(C(F)(F)F)ccc34)ccnc2c1,101% (active),3,100% (active),inactive,inactive,inactive,inactive
CCCCc1nc2nc(N)nc(N)c2cc1CCC,-3%,-1,97% (active),inactive,inactive,inactive,inactive
c1ccc2c(CNCCCN3CCN(CCCNCc4c5ccccc5cc5ccccc45)CC3)c3ccccc3cc2c1,100% (active),0,101% (active),inactive,inactive,inactive,inactive
CCOc1cc(Cc2cnc(N)nc2N)ccc1OC,-4%,-1,88% (active),inactive,inactive,inactive,inactive
CC(=O)Oc1c(Cl)c(C)nc(C)c1-c1ccc(Oc2ccc(OC(F)(F)F)cc2)cc1,98% (active),5,97% (active),inactive,inactive,inactive,inactive
Nc1nc(N)c2c3c(ccc2n1)NCCC3,-10%,-3,97% (active),inactive,inactive,inactive,inactive
CC(C)(C)c1ccc(-c2nnc(N)nc2N)cc1,-4%,-4,92% (active),inactive,inactive,inactive,inactive
CC(C)CNc1nc(N)nc2ccc3c(ccn3CC(C)C)c12,51% (active),-7,99% (active),inactive,inactive,inactive,inactive
COc1cc(Cc2cnc3nc(N)nc(N)c3c2C)cc(OC)c1OC,98% (active),1,95% (active),inactive,inactive,inactive,inactive
